# According to PubChem BioAssay AID624297 (National Center for Advancing Translational Sciences (NCATS), 2012):
# In all, about 340,000 compounds went through this assay and about 6,200 (1.8%) were called active. Where a call stands in place of a potency, no number is given. Roughly 10% stayed inconclusive and do not appear here. This excerpt belongs to a sample that is enriched for actives. A number with no mark means an inactive call. Calls follow the shape of the dose curve; as a rule, active = well fitted activation curve with a large enough effect; inconclusive = small, poorly fitted or top-dose-only effect; inactive = no such curve, though single readings can be large or run the other way.
# Assay: A quantitative high throughput screen for small molecules that induce DNA re-replication in SW480 colon adenocarcinoma cells. Also: nearly all actives have a fitted effect of over 55% in size.
# Conditions: Hoechst DNA content imaging, 48 h; series mostly up to 46.1 µM
# How it was run: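 Quantitative HTS format with DMSO vehicle controls; 48 hr drug incubation at 37 C, then 40 min Hoechst staining and scanning imager measurement at 405 nm excitation.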
# Potency is read from the fitted curve at half-maximal effect.
Structure (SMILES),Potency,re-replication activation
CSc1ncnc2c1ncn2CC(=O)C1CCC2C3CCC4=CC(=O)CCC4(C)C3CCC12C (stereo not drawn),inactive,
Cc1cc(N2CCCC2)ccc1NC(=O)COc1ccc(Cl)cc1,inactive,
CC(OC(=O)c1cc2ccccc2[nH]1)C(=O)N(C)c1ccccc1 (stereo not drawn),inactive,
Nc1cccc2c1C(=O)N(Cc1nnc(-c3ccccc3Br)o1)C2=O,16.4 µM (active),
Cc1[nH]c2ccc(C(=O)N3CCN(C)CC3)cc2c1C,inactive,
COc1cc(NC(=O)COC(=O)c2cc(S(=O)(=O)N3CCOCC3)ccc2F)cc(OC)c1,inactive,
Cc1ccc(NC(=O)c2c(NC(=O)CCC(=O)O)sc3c2CCCCC3)cc1,inactive,
COC(=O)Cc1c(O)ccn(Cc2cccc(C(F)(F)F)c2)c1=O,inactive,
COc1ccc(C(=O)Nc2ncc3c(n2)-c2ccccc2CC3)cc1,inactive,
O=C(NCCCn1ccnc1)c1cc(-c2ccccc2)on1,7.31 µM (active),
O=C1COc2c1ccc(O)c2O,inactive,
Cc1ccc(SCc2c(C(=O)N/N=C/c3cccnc3)nnn2-c2nonc2N)cc1,inactive,
CCOC(=O)c1sc(NC(=O)CSc2ncccn2)c(C#N)c1C,7.31 µM (active),
CCc1ccc(OCC(=O)NCC(c2ccc(Cl)cc2)N2CCCCC2)cc1 (stereo not drawn),9.2 µM (active),
COc1ccc(CC(=O)N/N=C/c2cc([N+](=O)[O-])cc(Br)c2O)cc1,inactive,
O=C(CN1C(=O)C2C3CCC(C3)C2C1=O)Oc1ccc2ccccc2c1 (stereo not drawn),inactive,
CC[C@]12c3[nH]c4cc(CCC(=O)N(C)C)ccc4c3CCN1C(=O)[C@@H](CC(=O)NCCCn1ccnc1)C[C@@H]2C(=O)N1CCN(C(=O)C2CC2)CC1,inactive,
Cc1cccc(C(=O)NCC(=O)OCC(=O)N2CC3(C)CC2CC(C)(C)C3)c1 (stereo not drawn),inactive,
CN1OC(COC(=O)c2ccc(Cl)cc2)CC1c1ccccc1 (stereo not drawn),inactive,
COc1ccc(NS(=O)(=O)c2ccc(N3CCOCC3)c(NC(=O)/C=C/C(=O)O)c2)cc1,inactive,
Cc1ccc(NC(=O)C2CCC(C(C)(C)C)CC2)cc1S(=O)(=O)N1CCOCC1 (stereo not drawn),14.6 µM (active),
COC(=O)[C@]1(Cc2ccccc2)N[C@H](CN(C)S(=O)(=O)c2ccc(OC(F)(F)F)cc2)[C@@H]2C(=O)N(Cc3ccccc3)C(=O)[C@@H]21,inactive,
Cc1noc(C)c1C(=O)NCCc1ccc(S(N)(=O)=O)cc1,inactive,
O=C(CC1SC(N2CCOCC2)=NC1=O)Nc1ccccc1F (stereo not drawn),inactive,
CCn1cc(CN2CCC(C(=O)Nc3cccc(-c4cccc(Cl)c4)c3)CC2)cn1,18.4 µM (active),
O=C(COc1ccccc1F)Nc1nc(-c2ccccn2)cs1,inactive,

Structure (SMILES),Potency,re-replication activation
CC(C)(C)OC(=O)c1c(N)n(CCCN2CCCC2=O)c2nc3ccccc3nc12,inactive,
CCOC(=O)C1CCCN(C(=O)c2ccc(C)c(S(=O)(=O)N3CCCCC3)c2)C1 (stereo not drawn),inactive,
COc1ccc(CNC(=O)C2CC(c3ccc(C(F)(F)F)cc3)=NO2)cc1 (stereo not drawn),inactive,
CC1CCCCC12NC(=O)N(CC(=O)OCc1c(F)cccc1Cl)C2=O (stereo not drawn),inactive,
Cc1ccc(S(=O)(=O)c2c(COC(=O)c3cccc(Cl)c3)c(-c3ccccc3)nn2C)cc1,inactive,
COc1ccc(/C=C(\C#N)c2c[nH]c3ccccc23)cc1,18.4 µM (active),
C/C(=N/OC(=O)c1c(-c2c(F)cccc2Cl)noc1C)c1cnccn1,inactive,
COc1ccc(C)c(Cn2c(-c3nonc3N)nc3ccccc32)c1,5.17 µM (active),
COc1ccc(C)cc1S(=O)(=O)N(CC(=O)Nc1cccc([N+](=O)[O-])c1)c1ccc(C)cc1,inactive,
Cc1ccc(OCCNC(=O)c2cccc(S(=O)(=O)N3CCN(Cc4ccccc4)CC3)c2)cc1,inactive,
COc1ccccc1NC(=O)N(O)C1(C#N)CCCCC1,inactive,
NC(=O)c1ncn([C@@H]2O[C@H](CN=C3NS(=O)(=O)c4ccccc43)[C@@H](O)[C@H]2O)n1,inactive,
O=C(CCNC(=O)c1ccccc1)Nc1nc2ccccc2s1,inactive,
COc1ccc(-c2cc(C(F)(F)F)nc(S(C)(=O)=O)n2)cc1OC,4.11 µM (active),
S=c1[nH]c(-c2cccs2)cn1-c1ccccc1,inactive,
NC1=NOC(=O)C1C1CCCCC1 (stereo not drawn),inactive,
Cc1c[n+]([O-])ccc1[N+](=O)[O-],inactive,
O=[N+]([O-])c1cc(Br)c(O)c(/C=N/Nc2nc3ccccc3s2)c1,3.26 µM (active),
CCC(C)c1ccc(NC(=O)COC(=O)C2CCCC2)cc1 (stereo not drawn),inactive,
Cc1c(Cl)cnc(NC(=O)COC(=O)C2CCCC2)c1Cl,inactive,
COc1ccc2sc(-c3ccc(S(C)(=O)=O)cc3)c(-c3ccc(C(N)=O)cc3)c2c1,inactive,
CC(=O)Oc1ccccc1C1=NN(C(C)=O)C(c2ccccc2)C1 (stereo not drawn),inactive,
CCCn1nc(NC(=O)C(C)C)c2cc3cc(OC)ccc3nc21,9.2 µM (active),
CC(=O)/C(=N\Nc1ccc(Cl)cc1Cl)Sc1cccc2cccnc12,6.51 µM (active),
Cc1ccc(CN(C)CC(=O)Nc2cccc([N+](=O)[O-])c2)o1,inactive,
COc1cc2[nH]c(O)c(C=O)c2cc1OC,inactive,

Structure (SMILES),Potency,re-replication activation
CC(C)(C)OC(=O)C1=C(CO)CS[C@@H]2[C@H](NC(=O)Cc3ccccc3)C(=O)N12,inactive,
CC(CN1CCOCC1)c1ccccc1 (stereo not drawn),inactive,
CCN(CC)C(=O)c1sc2nc(-c3ccccc3)ccc2c1N,20.6 µM (active),
COc1ccc([N+](=O)[O-])cc1NC(=O)COC(=O)/C=C/c1ccco1,inactive,
CN(C(=O)c1cccc(NC(=O)Cc2ccc([N+](=O)[O-])cc2)c1)C1CCC1,inactive,
COc1cc(/C=C2\CCCc3c2nc2ccccc2c3C(=O)O)cc(Cl)c1O,inactive,
Clc1ccc(CN2CCN(/N=C/c3cccnc3)CC2)cc1,inactive,
Cc1nn(C)cc1/C=N/NC(=O)c1sc2ccccc2c1Cl,inactive,
CCCC(=O)C1CCN(Cc2ccccc2)CC1,inactive,
COc1ccc(/C=C/C(=O)Nc2ccc(C34CC5CC(CC(O)(C5)C3)C4)cc2)cc1OC,18.4 µM (active),
COc1cc(C(=O)NC2CCN(C)CC2)ccc1Nc1ncc2c(n1)N(C1CCC(O)CC1)CCC(=O)N2C (stereo not drawn),inactive,
O=C1CC[C@@H]2CC3(C[C@@H]4CCN1[C@H]24)Nc1cc([N+](=O)[O-])ccc1NC3=NC1CCCCC1 (stereo partly drawn),inactive,
O=C(CNC(=O)c1ccccc1F)OCC(=O)c1c[nH]c2ccccc12,inactive,
Cc1cc(C(=O)CCC(=O)NNC(=O)c2ccccc2O)c(C)s1,inactive,
CC(C)(C)C(=O)Nc1cccc(-c2ccc[nH]2)n1,inactive,
O=C(COc1cccnc1[N+](=O)[O-])Nc1ccc(Cl)cc1F,inactive,
FC(F)(F)c1nnc2ccc(N3CCN(c4ccccc4)CC3)nn12,inactive,
CC1Cc2ccccc2N1S(=O)(=O)c1cccc(C(=O)OCC(=O)N2CCOCC2)c1 (stereo not drawn),inactive,
Cc1cccc(N2O[C@H]3C=CC2CCCC3)n1,inactive,
COc1cc2[nH]c(=O)n(Cc3ccc(C(=O)NC4CCN(Cc5ccccc5)CC4)cc3)c(=O)c2cc1OC,inactive,
Cn1c(NC(=O)c2ccccc2)nc2ccccc21,inactive,
OCC1(CCOc2ccccc2)CCN(Cc2cn[nH]c2-c2ccccc2)CC1,inactive,
O=C1c2ccccc2C(=O)N1CCC#Cc1ccc2cc(C3(O)CCCCC3)oc(=O)c2c1,inactive,
O=C(O)c1ccc(NC(=O)C2CCCCC2)cc1,inactive,
C[C@H](O)[C@@H]1C(=O)N2CCc3ccc(N4CCOCC4)cc3[C@@H]2C[C@@H]1N(C)C(=O)C(C)(C)C,,0.113% [at 9.22 µM]
Cc1ccc(C(=O)NC(=S)NCCN2CCOCC2)cc1,inactive,

Structure (SMILES),Potency,re-replication activation
Cc1c(CN2CCC(CO)(CCOc3ccccc3)CC2)[nH]c2ccc(Cl)cc12,14.6 µM (active),
Cc1ccc(Nc2c(O)nc[nH]c2=O)cc1C,inactive,
CC[C@]1(c2ccccc2OC)C(=O)N(C(=O)OC)N1C(=O)OC,23.1 µM (active),
COc1cc(/C=C2/SC(=S)N(Cc3ccccc3)C2=O)cc(OC)c1O,inactive,
COc1ccc(-c2nnc(-c3ccc4ccccc4c3)o2)cc1,inactive,
C[C@@H]1CN([C@@H](C)CO)C(=O)c2cccc(NS(=O)(=O)c3ccc(F)cc3)c2O[C@H]1CN(C)C(=O)NC1CCCCC1,inactive,
Oc1ccc(Cl)c2c1CCC2,inactive,
COc1cccc(OC)c1C(=O)Nc1sc2c(c1C(N)=O)CCCC2,inactive,
COc1cccc(NC(=O)C2c3cc(OC)c(OC)cc3C(=O)N(C)C2c2cccnc2)c1 (stereo not drawn),inactive,
O=C(C(Cl)Cl)N1CCN(c2ccccn2)CC1,inactive,
O=C(CC1SCCNC1=O)Nc1ccc(Cl)c(Cl)c1 (stereo not drawn),inactive,
Cc1c(/C=N\NC(=O)c2cc3ccccc3o2)c2ccccc2n1C,9.2 µM (active),
O=C(COC(=O)c1ccc(O)cc1O)c1ccc2c(c1)OCCO2,inactive,
Oc1ccc(N=Cc2sc3ccccc3c2Cl)cc1,9.2 µM (active),
O=S(=O)(NCC1CN(S(=O)(=O)c2ccc3c(c2)OCCO3)C1)c1c(F)cccc1F,inactive,
O=C(NCCN1CCOCC1)c1ccc2c(c1)ncn2C1CCCC1,inactive,
COc1ccc(S(=O)(=O)N(C)C[C@H]2Oc3ccc(NS(=O)(=O)c4cccs4)cc3CC(=O)N([C@H](C)CO)C[C@H]2C)cc1,,-2.46% [at 9.22 µM]
Cc1ccnc(SCC(=O)Nc2cccc(S(=O)(=O)N3CCOCC3)c2)n1,inactive,
CC(=O)Nc1ccc(NC(=O)c2sc3nc4c(c(-c5ccc(C)cc5)c3c2N)CCC4)cc1,20.6 µM (active),
O=C1c2ccccc2C(=O)N1Cc1cc(-c2ccccc2Cl)no1,inactive,
COc1cccc(/C=N/Nc2ncc(C(F)(F)F)cc2Cl)c1O,0.92 µM (active),
O=C1/C(=C\c2ccc(O)cc2)CCC1CNc1ccc(Cl)cc1 (stereo not drawn),16.4 µM (active),
O=C(c1cccs1)N1CCCC(c2nc(-c3ccc(F)cc3)no2)C1 (stereo not drawn),inactive,
CCC(=O)Nc1ccc(C(=O)N2CCN(C(=O)c3ccco3)CC2)cc1,inactive,
COc1cccc(NC(=O)c2ccc(Cn3cc([N+](=O)[O-])cn3)o2)c1,inactive,
